# Inconclusive results are not listed. Activity calls are given as the source filed them. Rule for the calls: active = hit-call score of the fitted dose curve at least 0.9, where 1 is the maximum; inconclusive = response in the unintended direction; inactive = score below 0.9.
# Assay: Tanguay_ZF_120hpf_PIG_legacy: (Legacy) Oregon State University Tanguay Lab 120 Hour Post-fertilization zebrafish Assay for Pigmentation Malformation (AID 2283650);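 note: dechorionated Tropical 5D zebrafish embryos exposed singly from 6 to 120 hpf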
# Protocol: Tanguay_ZF_120hpf_legacy is a whole embryo, multiplexed endpoint assay using zebrafish larvae exposed for 120 hours post fertilization on a 96-well plate.Tanguay_ZF_120hpf_PIG_legacy is one of one assay component(s) measured or calculated from the Tanguay_ZF_120hpf_legacy assay. It is designed to make measurements of zebrafish development as detected with brightfield microscopy of developing zebrafish embryos.Data from the assay component Tanguay_ZF_120hpf_PIG_legacy was analyzed into 1 assay endpoints. This assay endpoint, Tanguay_ZF_120hpf_PIG_legacy, was analyzed in the positive analysis fitting direction relative to DMSO as the negative control and baseline of activity. Using a type of morphology reporter, gain-of-signal activity can be used to understand changes in developmentals as they relate to the whole embryo. To generalize the intended target to other relatable targets, this assay endpoint is annotated to the zebrafish development intended target family, where the subfamily is embryonic pigmentation.
# Zebrafish husbandry: Tropical 5D wild-type adult zebrafish were housed in at an approximate density of 1000 per 100 gallon tank at the Sinnhuber Aquatic Research Laboratory, Oregon State University, Corvallis, OR. Each tank was kept at standard laboratory conditions of 28C on a 14-h light/10-h dark photoperiod in fish water consisting of reverse osmosis water supplemented with a commercially available salt (Instant Ocean). Spawning funnels were placed into the tanks the night prior, and embryos were collected and staged. To increase bioavailability, the chorion was enzymatically removed using pronase (63.6mg/ml, >/= 3.5U/mg, Sigma-Aldrich: P5147) at 4 hours post fertilization (hpf) using a custom automated dechorionator.Chemical exposures: Six hpf dechorionated embryos were placed 1 embryo per well in a 96-well plate prefilled with 90 ul of EM using automated embryo placement systems (AEPS). Ten microliters of each row of dilution plate 2 was added to 2 exposure plates. The final DMSO concentration used was 0.64% (vol/vol). Thirty-two embryos were also exposed to 5uM trimethyltin chloride (positive control). Plates were sealed to prevent evaporation and foil covered to reduce light exposure and kept in a 28C incubator. Embryos were statically exposed until 120 hpf. At 24 hpf, embryos were assessed for photomotor response using a custom photomotor response analysis tool (PRAT) and for developmental toxicity endpoints (MO24: mortality at 24 hpf, DP: developmental progression, SM: spontaneous movement, and NC: notochord distortion). At 120 hpf, locomotor activity was measured using Viewpoint Zebralab and assessed for 18 endpoints. Zebrafish acquisition and analysis program (ZAAP), a custom program designed to inventory, acquire, and manage zebrafish data, was used to collect developmental endpoints as either present or absent (i.e., binary responses were recorded). If mortality occurred for an embryo (at either 24 or 120 hpf), the non-mortality endpoints were not measured.
Compound,outcome,AC50
CC(C)=CCC/C(C)=C/CO,inactive,–
CCCCCCCCCCCCCCCO,inactive,–
COc1ccc(-n2nc(C(F)F)cc2-c2ccc(S(C)=O)cc2)cc1 (stereo not given),inactive,–
O=C1CCC(N2C(=O)c3ccccc3C2=O)C(=O)N1 (stereo not given),inactive,–
CCOC(=O)CC(CC(=O)OCC)(OC(C)=O)C(=O)OCC,inactive,–
CCN(C(=O)c1cc(C)cc(OC[C@H](C)Nc2ccncc2)c1)C(C)C,inactive,–
Nc1ccc(Nc2ccccc2)cc1,–,48.7 µM (active)
Nc1cccc(N)c1,inactive,–
CCOCCOCCOCCO,inactive,–
O=c1n(CC2CO2)c(=O)n(CC2CO2)c(=O)n1CC1CO1 (stereo not given),inactive,–
CC(C)=CCCC(C)=CC=O,inactive,–
CC(=O)OC[C@H]1O[C@@](COC(C)=O)(O[C@H]2O[C@H](COC(C)=O)[C@@H](OC(C)=O)[C@H](OC(C)=O)[C@H]2OC(C)=O)[C@@H](OC(C)=O)[C@@H]1OC(C)=O,inactive,–
C=CC(=C)CCC=C(C)C,inactive,–
Cn1c(=O)cc(Oc2ccc(F)cc2F)c2cnc(NCC(C)(C)O)nc21,inactive,–
CCCC(=O)OCC,inactive,–
O=C(CCCCCCCCc1cccnc1)N1CCC(C=C(c2ccccc2)c2ccccc2)CC1,inactive,–
CC1=CC(=O)CC(C)(C)C1,inactive,–
CCOCCO,inactive,–
CCC(C)(C)C(=O)O[C@H]1C[C@@H](C)C=C2C=C[C@H](C)[C@H](CC[C@@H]3C[C@@H](O)CC(=O)O3)[C@H]21,–,0.666 µM (active)
COc1cccc(-c2ccc(/C=C\CN3CCCCCC3)cc2Cl)c1,inactive,–

Compound,outcome,AC50
CC[C@H]1CC[C@H](NCc2cc3c(cc2OC)[C@H]2C[C@H]2C(=O)N3C)[C@H](c2ccccc2)N1,inactive,–
CCCCCCc1ccc(O)cc1O,inactive,–
O=C1CCCCCN1,inactive,–
CNS(=O)(=O)c1cc(C(=O)N2CCC(CCN3C4CCC3CC(n3c(C)nc5ccccc53)C4)(c3cccc(F)c3)CC2)c(Cl)cc1F (stereo not given),inactive,–
COCCOCCOCCOC,inactive,–
CC(C)=CCCC(C)CCO (stereo not given),inactive,–
Cn1c(=O)c2c(ncn2C)n(C)c1=O,inactive,–
CC(=O)c1ccc2c(c1)[C@H](NC(=O)c1ccc(F)cc1)[C@@H](O)C(C)(C)O2,inactive,–
O=c1[nH]c2ccc(S(=O)CCN3CCC(Cc4ccc(F)cc4)CC3)cc2o1 (stereo not given),inactive,–
CC(O)CN(CCN(CC(C)O)CC(C)O)CC(C)O (stereo not given),inactive,–
Cc1ccc(C)c(O)c1,inactive,–
CCNc1ccccc1,inactive,–
Clc1nc(Cl)c(Cl)c(Cl)c1Cl,inactive,–
Nc1nc2ncc(CNc3ccc(C(=O)N[C@@H](CCC(=O)O)C(=O)O)cc3)nc2c(=O)[nH]1,inactive,–
CC1(C)C(=O)N(Br)C(=O)N1Br,inactive,–
CC(C)CCCCCCOC(=O)c1ccc(C(=O)OCCCCCCC(C)C)c(C(=O)OCCCCCCC(C)C)c1,inactive,–
COC(=O)c1ccccc1O,inactive,–
O=C(OC[C@H]1O[C@@H](OC(=O)c2cc(O)c(O)c(OC(=O)c3cc(O)c(O)c(O)c3)c2)[C@H](OC(=O)c2cc(O)c(O)c(OC(=O)c3cc(O)c(O)c(O)c3)c2)[C@@H](OC(=O)c2cc(O)c(O)c(OC(=O)c3cc(O)c(O)c(O)c3)c2)[C@@H]1OC(=O)c1cc(O)c(O)c(OC(=O)c2cc(O)c(O)c(O)c2)c1)c1cc(O)c(O)c(OC(=O)c2cc(O)c(O)c(O)c2)c1,inactive,–
Cc1ccc(O)cc1,inactive,–
O=P(OC(CCl)CCl)(OC(CCl)CCl)OC(CCl)CCl,–,33.9 µM (active)
